Experimental data: ChEMBL document CHEMBL1157539, “Thousands of chemical starting points for antimalarial lead identification” (Nature, 2010)

Columns and labels:
Assay type in all cases: functional
[1] = tested on: Plasmodium falciparum; experiment: GSK_TCMDC: Inhibition of Plasmodium falciparum 3D7 in whole red blood cells, using parasite LDH activity as an index of growth. Test compounds present at 2uM
[2] = tested on: Plasmodium falciparum; experiment: GSK_TCMDC: Inhibition of Plasmodium falciparum Dd2 in whole red blood cells, using parasite LDH activity as an index of growth. Test compounds present at 2uM
[3] = tested on: HepG2; experiment: GSK_TCMDC: Percent inhibition of human HepG2 cell line. Test compounds present at 10uM.

| Compound | Inhibition [1] [%] | Inhibition [2] [%] | Inhibition [3] [%] |
| --- | --- | --- | --- |
| CC(=O)Nc1ccc(C2NC(=O)NC(c3ccccc3)=C2c2nc3ccccc3s2)cc1 (centres undefined) | 93 | 96 | 0 |
| CCOc1ccc(C(=O)Nc2cc(Br)c3c(c2)CNCC3)cc1C(F)(F)F.Cl | 98 | 22 | 15 |
| O=C(NCCCCCN1CCC(c2ccc(O)cc2)CC1)c1ccc(-c2ccccc2)cc1 | 92 | 0 | 28 |
| COc1ccc(CNCc2ccccc2)cc1-c1ccc(S(=O)(=O)NCCN2CCCC2)c(C)c1.O=C(O)C(F)(F)F | 99 | 50 | 33 |
| Cn1nccc1C(=O)NCCNCc1cccc(-c2ccc(-c3nc4ccccc4[nH]3)s2)c1.O=C(O)C(F)(F)F | 100 | 94 | 22 |
| Cc1ccc2nc3sc(C(=O)NCCCN4CCC(N5CCCCC5)CC4)cc3cc2c1 | 100 | 71 | 11 |
| CCOc1ccccc1CNc1nccc(NCc2ccc(Cl)cc2Cl)n1 | 83 | 58 | 26 |
| Cn1c(CN2CCC(N3CCc4cc(NC(=O)c5ccco5)ccc43)C2)cc2ccccc21 (centres undefined) | 91 | 92 | 0 |
| O=C1COc2ccc3ccccc3c21 | 99 | 3 | 0 |
| Cc1cccc2nc(-c3ccc(-c4cccc(CNCc5ccccc5)c4)cc3)[nH]c12.O=C(O)C(F)(F)F | 100 | 52 | 3 |
| O=C(Nc1ccc(CCNC2=NCCN2)cc1)Nc1ccc(CCNC2=NCCN2)cc1 | 90 | 66 | 6 |
| O=C(Nc1ccc(Cl)cc1)NC1CCN(CCCCCNC(=O)C2CC2c2ccc(Cl)c(Cl)c2)CC1 (centres undefined) | 100 | 18 | 51 |
| Cc1ccc2[nH]c(C)cc(=NN=Cc3ccc(Cl)cc3)c2c1 | 100 | 35 | 0 |
| O=C(C=Cc1cn(-c2ccccc2)nc1-c1cccs1)N1CCN(c2ccncc2)CC1 | 100 | 61 | 31 |
| Cc1ccc(Cl)c2sc(N3CCN(C(=O)c4ccc([N+](=O)[O-])o4)CC3)nc12 | 97 | 94 | 21 |
| Oc1ccccc1CN1CCCC(COC(c2ccc(F)cc2)c2ccc(F)cc2)C1 (centres undefined) | 97 | 98 | 19 |
| Cc1ccc(O)c(-c2cc(C(=O)Nc3ccc(S(=O)(=O)N4CCCC(C)C4)cc3)[nH]n2)c1 (centres undefined) | 96 | 97 | 27 |
| CCc1cc(=O)[nH]c(-n2nc(C)cc2NC(=O)CC(c2ccccc2)c2ccccc2)n1 | 92 | 75 | 37 |
| CCNc1cc(C)nc(Nc2ccc(NC(=O)c3ccc(OC)c(OC)c3)cc2)n1 | 100 | 65 | 19 |
| O=C(Nc1ccsc1)Nc1cccc(-c2cccc(-c3nc4ccccc4[nH]3)c2)c1 | 100 | 55 | 61 |
| COc1ccc(Nc2cc(C)nc(NCc3ccc4c(c3)OCO4)n2)cc1 | 99 | 78 | 26 |
| COc1ccc2nccc([C@@H](O)CN3CCC(NCc4nc5c(C#N)cccc5[nH]4)CC3)c2c1.O=C(O)C(=O)O | 96 | 9 | 0 |
| CC(=O)N(C)c1ccc(C(=O)Nc2cccc(-c3cccc(-c4nc5cccc(C)c5[nH]4)c3)c2)cc1 | 89 | 30 | 11 |
| Cl.O=C(NCCCCN1CCC(c2ccc3c(c2OC(=O)c2ccc(NC(=O)c4ccc(Cl)cc4)cc2)CCCC3)CC1)c1ccc(NC(=O)c2ccc(Cl)cc2)cc1 | 100 | 99 | 62 |
| O=C(Nc1ccc(Cl)c(-c2nc3ccccc3[nH]2)c1)c1ccc(-c2ccc(Cl)cc2)o1 | 89 | 22 | 16 |
| CN(Cc1ccc(-c2ccc(C(F)(F)F)cc2)cc1)C(=O)Cn1c(CCc2cccc(F)c2F)cc(=O)c2ccc(OCC3CCCN3C)cc21.O=C(O)C(O)C(O)C(=O)O (centres undefined) | 87 | 37 | 100 |
| Cc1ccc(N2CCc3c(-c4cc5cccnc5nc4C)cc(C)nc32)c(Cl)c1.O=C(O)C(F)(F)F | 96 | 90 | 0 |
| Fc1ccc2[nH]c(-c3ccc(-c4ccc(CN5CCC(CCN6CCCCC6)CC5)cc4)cc3)nc2c1.O=C(O)C(F)(F)F | 100 | 100 | 98 |
